# Hits are enriched below; roughly 5.5% of the tested compounds scored in any of these assays.
# CtBP-E1A blk: blocks the CtBP interaction with E1A | activity change, % (concentration not given with the values) | AlphaScreen GST-E1A/His-CtBP binding, 1536-well; active compounds read low | actives 0.49% (n = 340,000); in the data active = activity change below about -65%; inconclusive = mostly about -30% to -63%; also: % is scaled to controls: 0 for no effect and ±100 for the full control effect
#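 In 5 uL wells, 23 nL compound meets equimolar GST-E1A and His-CtBP (5X stock 125 nM each) for 2 h, 37 °C. Beads (5X, 50 ug/mL) then 1 h, 37 °C, dark.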
# CBFb RUNX1 block: CBF-beta/RUNX1 interaction disruption | AlphaScreen CBFb-His/RUNX1-biotin binding, biochemical | Potency, µM (doses to about 59.8 µM), for inactives: at the highest dose activity, negative = inhibition, usual class: inhibitors | 230,000 tested, under 10 active; also: % of control where 0% means no effect
#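 CBF-beta (His) and RUNX1 (biotin), 30 nM each; 20 min preassociation; + compound, 15 min; + beads 50 ng each (Ni, streptavidin), 90 min; RT; AlphaScreen read.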
# Six1-Eya2 blk: blocks human Six1 binding to Eya2; Q15475+O00167; AlphaScreen GST-Six1/His-Eya2 binding, biochemical; active compounds read low; activity change, % (test concentration not listed); actives 0.56% (n = 360,000); in the data active = activity change below about -65%; inconclusive = mostly about -30% to -63%; also: % is scaled to controls: 0 for no effect and ±100 for the full control effect
#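 AlphaScreen with GST-Six1 and His-Eya2 (5X mix: 250 nM and 500 nM), glutathione donor and nickel acceptor beads; buffer 50 mM Tris pH 8.0, 300 mM NaCl, 1 mM TCEP; 1 h at 37 C in the dark.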
# MBNL1-CUG inh: blocks human MBNL1 binding to CUG repeat RNA | Potency, µM (series often up to 57.5 µM), without a hit: at the highest dose activity change, negative = inhibition, hits mostly inhibitors | Q9NR56 | TR-FRET MBNL1-His/biotin-(CUG)12 binding, 665/545 ratio | actives 0.036% (n = 280,000); active = well fitted inhibition curve with a large enough effect in the signal ratio, with a control signal flat, not every such curve was filed as active; inconclusive = small, poorly fitted or top-dose-only effect, or effect the other way, or a change in a side signal; inactive = no such curve, though single readings can be large or run the other way; the % refers to the signal ratio; also: potency is read from the fitted curve at half-maximal effect; % is scaled to controls: 0 for no effect and ±100 for the full control effect
# Target sequence (Q9NR56 whole entry, looked up): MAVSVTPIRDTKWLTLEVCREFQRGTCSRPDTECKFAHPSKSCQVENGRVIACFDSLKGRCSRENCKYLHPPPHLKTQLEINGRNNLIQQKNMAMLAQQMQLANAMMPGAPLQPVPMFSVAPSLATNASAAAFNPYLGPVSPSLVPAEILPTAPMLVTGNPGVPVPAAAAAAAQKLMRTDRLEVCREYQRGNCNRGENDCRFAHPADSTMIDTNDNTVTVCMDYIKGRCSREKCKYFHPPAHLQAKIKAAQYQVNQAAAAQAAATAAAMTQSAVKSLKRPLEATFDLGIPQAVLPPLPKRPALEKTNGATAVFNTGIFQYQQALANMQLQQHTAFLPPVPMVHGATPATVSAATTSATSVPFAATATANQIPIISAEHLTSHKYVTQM
#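 MBNL1-His + Biotin-(CUG)12, cpd titration 92 nM–58 uM; Tb anti-His Ab 0.055 ng/ul, SA-XL665 5 nM (final); 60 min RT; ratiometric 665/545 nm, Ex 340 nm; normalized to buffer and full-complex controls.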
# Gal4-VP16 FLuc: Gal4-VP16 reporter inhibition counter-screen; Drosophila S2 Gal4-VP16 UAS-luciferase, luminescence, 20 h; AID 2546; Potency, µM (doses to about 53.6 µM), without a hit: top-dose activity, negative = inhibition, most hits filed as inhibitors; actives 3.5% (n = 310,000);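 also: Gal4-VP16 expression switched on by copper sulfate through the metallothionein promoter; potency is read from the fitted curve at half-maximal effect; % is scaled to controls: 0 for no effect and ±100 for the full control effect; nearly all actives have a fitted effect of over 50% in size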
# RORgamma inh: inhibitors of mouse ROR gamma transcriptional activity; AID 2551; P51450; Potency, µM (highest dose often 53.6 µM), without a hit: top-dose activity change, negative = inhibition, usual class: inhibitors; Drosophila S2 Gal4-RORgamma UAS-luciferase reporter, 20 h; actives 5.4% (n = 310,000); also: potency is read from the fitted curve at half-maximal effect; % is scaled to controls: 0 for no effect and ±100 for the full control effect; nearly all actives have a fitted effect of over 60% in size
#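 Luciferase reporter read in Schneider cells carrying Gal4-RORγ (mouse) and UAS-Photinus luciferase; cells given compound 1 h before 700 uM copper sulfate induction, then incubated 20 h at ambient temperature.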
# Numbers without * were called inactive; ? = inconclusive; / = no result shown; [ ] = another dose, or the depositor's remark. Unless noted, calls follow the shape of the dose curve; as a rule, active = well fitted curve in the direction sought with a large enough effect; inconclusive = small, poorly fitted or top-dose-only effect, or another doubt; inactive = no such curve, though single readings can be large; an effect the other way counts as inactive or inconclusive.
SMILES,CtBP-E1A blk,CBFb RUNX1 block,Six1-Eya2 blk,MBNL1-CUG inh,Gal4-VP16 FLuc,RORgamma inh
COC(=O)c1sccc1NC(=O)CSc1ccc(Cl)cc1,16,?,25,3%,1%,-6%
CCn1ncc(Cl)c1C(=O)NC(=S)Nc1c(C)cc(C)cc1[N+](=O)[O-],-1,-19%,-21,8%,13µM*,1.3µM*
COc1cc(C(=O)N/N=C/c2sccc2C)cc(OC)c1OC,-23,7%,-12,16%,?,20µM*
Cc1cccc(NC(=O)Nc2c(C)[nH]c(=O)[nH]c2=O)c1C,1,/,2,-1%,-3%,-9%
CCCn1c(=S)[nH]c2cc(C(=O)N3CCCC(C(=O)OCC)C3)ccc2c1=O (stereo unspecified),-3,1%,1,0%,?,11µM*
Cc1cnc(C)c(N2CCN(Cc3nc(-c4ccccc4)no3)CC2)n1,/,-7%,-1,-5%,-12%,10%
CC(C)CNC(=O)C1(C)CCCN1C(=O)c1ccc2ccccc2n1 (stereo unspecified),4,/,9,/,/,/
CCNC(=S)N/N=C/c1ccc(OCC(=O)Nc2ccc(OC)cc2)c(OC)c1,1,2%,4,-10%,?,4.5µM*
O=C1/C(=C/N(C(=O)c2ccco2)c2ccc(Br)cc2)Sc2ccccc21,-6,-5%,-12,10%,13µM*,35µM*
N#C/C(=C(/O)COC(=O)c1ccc(Cl)c(S(=O)(=O)N2CCOCC2)c1)c1nc2ccccc2[nH]1,0,-22%,4,5%,7.1µM*,3.5µM*
CCC(=O)O[C@@]1(C(=O)CCl)C(C)CC2C3CCC4=CC(=O)C=C[C@@]4(C)[C@]3(F)C(O)C[C@]21C (stereo partly specified),/,20%,/,/,-18%,?
COC(=O)c1sc2nc(C)cc(C)c2c1N,3,7%,5,?,-1%,-20%
N#C/C(=C(O)\C=C\c1ccccc1)c1nc2ccccc2[nH]1,/,0%,0,8%,-21%,2µM*
Cc1ccc2nc(-c3ccc(NC(=O)COC(=O)c4ccc([N+](=O)[O-])o4)cc3)sc2c1,-1,-1%,0,2%,5µM*,0.1µM*
CC(=O)NC(c1ccc(C)cc1)c1cc(Cl)c2cccnc2c1O (stereo unspecified),-74*,/,?,4%,0.63µM*,1.1µM*
CC(C)C(=O)N1CCN(c2nc(-c3ccc(Cl)cc3)cs2)CC1,/,-2%,-16,0%,0%,-2%
Cc1cc(NCCN2CCOCC2)n2nc(C)c(-c3ccccc3)c2n1,0,6%,-18,-6%,10µM*,8.9µM*
O=C(NNc1ncnc2c1cnn2-c1cccc(Cl)c1)c1ccco1,-8,/,-5,-6%,7.1µM*,5µM*
CN(C(=O)c1nn(C)c2c1CSc1ccccc1-2)c1ccc(F)cc1,-4,/,-2,3%,-9%,4%
Cc1ccc(C)c(-n2nnc3ccccc3c2=O)c1,1,/,-7,/,/,/
COc1ccc(N2CCN(C(=O)C3CCC(Cn4c(=S)[nH]c5ccccc5c4=O)CC3)CC2)cc1 (stereo unspecified),-7,6%,-6,14%,7.1µM*,3.5µM*
CCNC(=S)/N=C(/Nc1ccc(OC)cc1)Nc1nc(C)cc(C)n1,8,8%,3,-9%,?,1.8µM*
S=c1[nH]ccn1Cc1ccccc1,3,-6%,-8,0%,?,11µM*
COc1cc(/C=C(\C#N)C(=O)NCC2CCCO2)ccc1O (stereo unspecified),6,0%,9,/,25%,4%
Cc1cc(C(=O)N/N=C/c2c(CO)cnc(C)c2O)c2ccccc2n1,-99*,/,-92*,?,-2%,-41%
SMILES,CtBP-E1A blk,CBFb RUNX1 block,Six1-Eya2 blk,MBNL1-CUG inh,Gal4-VP16 FLuc,RORgamma inh
COc1ccc(OCC(=O)NCCCNC(=O)COc2ccc(OC)cc2)cc1,5,/,-1,/,/,/
CN[C@H]1CCc2cc(OC)c(OC)c(OC)c2-c2ccc(N[C@@H]3CCCCNC3=O)c(=O)cc21,/,13%,/,/,-4%,-6%
Cc1cc(NC(=O)CSc2nnc(-c3ccc(O)cc3)o2)no1,-29,-24%,?,-3%,-15%,-5%
CCCn1c(=O)c(-c2nc3ccccc3[nH]2)c(O)c2ccccc21,-19,0%,9,-1%,2µM*,0.5µM*
CCC(C)(C)NC(=O)C(c1ccc(OC)cc1)N(C(=O)CCC(=O)Nc1cc(C)on1)C(C)(C)C (stereo unspecified),-1,/,-7,0%,11%,?
COCCn1c(=O)c(-c2cccs2)nc2cnc(OC)nc21,/,/,/,/,5%,-10%
COc1cccc(-c2cnc(C(O)c3ccc(F)cc3)[nH]2)c1 (stereo unspecified),-12,/,0,/,/,/
COC(=O)Cc1ccc(NC(=S)NCc2ccccc2OC)cc1,-16,3%,3,-23%,25µM*,8.9µM*
O=C(/C=C/c1cccc([N+](=O)[O-])c1)NC(=S)Nc1ccc(CN2CCOCC2)cc1,-1,1%,1,-2%,?,13µM*
CCCCOc1ccc(C(=O)C(CN2CCOCC2)c2ccccc2)cc1 (stereo unspecified),-5,4%,-8,?,?,?
CC(C)CN1CCCC2(CCN(S(=O)(=O)c3ccccc3)CC2)C1,/,/,/,/,-5%,-5%
O=C(CN1C(=O)/C(=C\c2ccco2)SC1=S)Nc1ccc(O)cc1C(=O)O,/,/,?,?,-5%,1%
O=C(CNC(=O)c1ccc(Br)o1)NCC1CCCCC1,/,/,7,/,/,/
S=c1[nH]c(-c2ccccc2)cn1/N=C/c1cccc2ccccc12,2,?,-1,9%,?,2.5µM*
Cn1c(/C=N/O)nc2ccccc21,-18,4%,-1,-4%,-9%,-5%
CCCn1c(C)nc2c(NCCCCN(C)C)nc(C)nc21,/,6%,/,/,7%,-2%
CCN(CC)S(=O)(=O)c1ccc(N2CCCC2)c(NC(=O)C2=NN(c3ccccc3)C(=O)CC2)c1,-18,/,-2,/,/,/
O=C(CN1C(=O)NC2(CCCCCC2)C1=O)NCCc1ccccc1,2,/,5,/,/,/
CC/C(=N/NC(=O)c1ccccc1O)c1c(C)[nH]n(-c2ccccc2)c1=O,?,/,-27,/,/,/
CC1(C(=O)NCCC#N)CCN1C(=O)C1(c2ccccc2)CC1 (stereo unspecified),-17,/,-3,/,/,/
O=S(=O)(NCc1ccncc1)c1ccc(Br)s1,5,1%,4,-4%,1.8µM*,-39%
COc1ccc(Cc2c(O)nc(SCC(=O)c3ccc(OC)cc3)[nH]c2=O)cc1,/,2%,-86*,1%,18%,-3%
